The values that follow come from PubChem BioAssay (Tox21).

Each structure is given as a SMILES string. Where “and” joins values, the source holds several entries; their conditions need not be identical. Equal entries are not always repeated. Results filed as inconclusive are left out. Where a call stands in place of a potency, no number is given. Some compounds were tested as several samples or in several runs, with calls that do not always agree. Calls of active or inactive are those of the source. Calls come from the whole dose curve; as a rule, active = well fitted cell-killing curve with a large enough effect in the repeat runs; inconclusive = weak or mixed curves, or effect the other way; inactive = no such curve, though single readings can be large or run the other way.
Potency is the fitted concentration of half-maximal effect.

The test in a line: qHTS assay for identifying genotoxic compounds that show differential cytotoxicity against isogenic chicken DT40 cell lines with known DNA damage response pathways - Rev3 mutant cell line (AID 743014). Note: nearly all actives have a fitted effect of over 55% in size. The settings on record: chicken DT40 Rev3-/- viability, CellTiter-Glo, 40 h; series mostly up to 68.4 µM. The text has this:
National Center for Advancing Translational Sciences [NCATS]
NIH Chemical Genomics Center [NCGC]
U.S. Environmental Protection Agency [EPA]
National Institutes of Environmental Health Sciences [NIEHS]
National Toxicology Program [NTP]
U.S. Food and Drug Administration [FDA]
DNA repair pathways play a critical role in cellular homeostasis by repairing DNA damage induced by endogenous processes and xenobiotics. Isogenic chicken DT40 cell lines deficient in different DNA repair pathways can be used to identify genotoxic compounds and aid in characterizing the nature of the DNA damage induced. Two DNA repair-deficient cell lines with disrupted genes, Rad54/Ku70 or Rev3, were used to screen the Tox21 10K compound library. Possible genotoxicity was based on the presence of a significant increase in cytotoxicity in one or more of the DNA repair-deficient cell lines compared to that observed in the parental DNA repair-proficient cell line. CellTiter Glo viability assay (Promega, Madison, WI) was used to measure cell viability in these cells after compound treatment. This assay includes the data from the Rev3 mutant cell line.
Tox21 Assay Protocol Summary:
300 DT40 mutant cells in 5 uL/well were dispensed into white, solid-bottom 1536-well plates using a Multidrop Combi (ThermoFisher Scientific, Waltham, MA) dispenser. After the assay plates were incubated at 37 C/5% CO2 for approximately 0.5 hour, 23 nL of compounds dissolved in DMSO, positive controls or DMSO only was transferred into the assay plate by a pintool work station (Kalypsys, San Diego, CA). The assay plates were incubated at 37 C/5% CO2 for 40 hours. After 5 uL per well of CellTiter-Glo reagent was added into each well of the assay plates, the plates were incubated for 30 min at room temperature and the luminescence intensity of the plates was measured using a ViewLux (PerkinElmer, Shelton, CT) plate reader.
Turning to `Cc1cc(C(C)(C)C)c(O)c(C(C)(C)C)c1`, the Potency result is “inactive and 30.6 µM (active)”.

Turning to `O=Cc1ccc(Cl)cc1`, the Potency result is “inactive”. Regarding `CC(C)(c1ccccc1)c1ccc(Nc2ccc(C(C)(C)c3ccccc3)cc2)cc1`, the Potency entry is “inactive and 54.5 µM (active)”. Consider `O=C(O)c1cn(-c2ccc(F)cc2)c2cc(N3CCNCC3)c(F)cc2c1=O`, for which the Potency entry is “inactive”. As for `O=C(Cl)c1cccc(C(=O)Cl)c1`, the Potency entry was “inactive”.

`Oc1c(Cl)cc(Cl)cc1Sc1cc(Cl)cc(Cl)c1O`: the Potency is 17.3 µM (active) [middle of 4 runs].

For `CCCCC/C=C/CC1CC(=O)OC1=O` (stereo not given), the Potency result was “inactive”. In the case of `C=CC(=O)OCCCCCCCC`, the Potency entry was “inactive”. Under `CC(C)(C)NC(=O)[C@@H]1CN(Cc2cccnc2)CCN1C[C@@H](O)C[C@@H](Cc1ccccc1)C(=O)N[C@H]1c2ccccc2C[C@H]1O` stands 23.7 µM (active) and inactive; under `CC1=CC(=O)c2ccccc2C1=O`, 23.7 µM (active) and 12.2 µM (active); under `Cc1cc(OCCOCC[N+](C)(C)Cc2ccccc2)ccc1C(C)(C)CC(C)(C)C`, 1.19 µM (active) and 682 nM (active).

Turning to `O=C1OC2(c3ccc(O)cc3Oc3cc(O)ccc32)c2ccccc21`, the Potency entry is “inactive”. Under `Cc1cccc(O)c1C` stands “inactive”; under `c1ccc2cc3c(ccc4ccccc43)cc2c1`, “inactive”. The entry for `Nc1cc(S(=O)(=O)O)cc2cc(S(=O)(=O)O)cc(O)c12` is “inactive and 24.3 µM (active)”.

Consider `CC(C(O)c1ccc(O)cc1)N1CCC(Cc2ccccc2)CC1` (stereo not given), for which the Potency is 0.335 µM (active). Take `COc1ccc(CCN(C)CCCC(C#N)(c2ccc(OC)c(OC)c2)C(C)C)cc1OC` (stereo not given): the Potency was 23.7 µM (active) and 27.3 µM (active).

As for `C=CS(=O)(=O)O`, the Potency result was “inactive”.

For the molecule `O`, the Potency entry was “inactive and 9.81 µM (active)”. Turning to `COC(=O)c1cccc(C(=O)OC)c1`, the Potency entry was “inactive”.

With `Cc1cc(C2(c3cc(C)c(O)cc3C)OS(=O)(=O)c3ccccc32)c(C)cc1O`, the Potency result was “inactive”. Consider `Cc1ccnc2c1NC(=O)c1cccnc1N2C1CC1`, for which the Potency result is “inactive”. Consider `CCCCCCCCCCCCc1ccccc1O`, for which the Potency was 7.59 µM (active) and 24.3 µM (active). Under `O=C(O)CP(=O)(O)O` stands “inactive”.

For the molecule `CCOc1ccc2c(c1)C(C)=CC(C)(C)N2`, the Potency was 26.6 µM (active) and 27.2 µM (active) and 17.2 µM (active). Consider `OCCOCCN1CCN(C(c2ccccc2)c2ccc(Cl)cc2)CC1` (stereo not given), for which the Potency was 21.4 µM (active). For `Nc1cc(Cl)c(-c2cc(Cl)c(N)cc2Cl)cc1Cl`, the Potency is 2.43 µM (active) and 5.45 µM (active). The entry for `OCC(CO)N[C@H]1C[C@](O)(CO)[C@@H](O)[C@H](O)[C@H]1O` is “inactive”. With `NC(N)=NC(=O)Cc1c(Cl)cccc1Cl`, the Potency entry was “inactive”. Regarding `COc1nc(C)nc(Cl)c1NC1=NCCN1`, the Potency result is “inactive”. The entry for `CO[Si](OC)(OC)c1ccccc1` is “inactive”. `O=c1n(CC2CO2)c(=O)n(CC2CO2)c(=O)n1CC1CO1` (stereo not given): the Potency is 53.1 nM (active) and 38.6 nM (active).

On to `Cc1cccc2n[nH]nc12`, for which the Potency result was “inactive”.

With `Cc1cc(Cc2cc(C)cc(C(C)(C)C)c2O)c(O)c(C(C)(C)C)c1`, the Potency was 13.8 µM (active) and 19.3 µM (active). Consider `O=C(O[C@@H]1Cc2c(O)cc(O)cc2O[C@@H]1c1cc(O)c(O)c(O)c1)c1cc(O)c(O)c(O)c1`, for which the Potency is 54.6 µM (active). Turning to `CCN1CCCC1CNC(=O)c1cc(S(=O)(=O)CC)c(N)cc1OC` (stereo not given), the Potency entry is “inactive”. Regarding `NC(N)=Nc1nc(CSCC/C(N)=N/S(N)(=O)=O)cs1`, the Potency result was “inactive”. Under `O=Nc1ccc(Nc2ccccc2)cc1` stands 1.23 µM (active) and 1.72 µM (active); under `O=C(OCc1ccccc1)c1ccc(O)cc1`, “inactive”. Take `CCN(CC)c1ccc2c(C)cc(=O)oc2c1`: the Potency is 69.1 µM (active).
